“And” between values parts separate entries of the source, which are not always exact repeats. Equal values may be shown once. About 64,000 (15%) of roughly 420,000 compounds were called active. About 27% were inconclusive and are not listed. Calls come from the whole dose curve; as a rule, active = well fitted inhibition curve with a large enough effect; inconclusive = small, poorly fitted or top-dose-only effect; inactive = flat fitted curve, though single readings scatter. Only a sample is shown. A call without a number means that no potency is given here.
Assay: qHTS for Inhibitors of human tyrosyl-DNA phosphodiesterase 1 (TDP1): qHTS in cells in absence of CPT; note: nearly all actives have a fitted effect of over 55% in size
Details: DT40 Tdp1-/- hTDP1 cells, no CPT, ATP luminescence, 48 h; activity change, negative = growth inhibition: at 46.2 µM (top of the series)
How it was run: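 Seeded 400 DT40-hTDP1 cells/well (vehicle DMSO, no 20 nM CPT); pinned compounds; ≥48 hr at 37 °C; CellTiter-Glo luminescence as viability measure.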
In the case of `CC(C)(C)NC(=O)CN(C(=O)c1ccc(Cl)nc1)c1cccc2ccccc12`, the Potency is reported as “inactive”. For `CCOc1ccc(S(=O)(=O)NCc2ccc3c(c2)OCO3)cc1C`, the Potency was “inactive”. For `Cn1cc(Cl)c(C(=O)NNC(=S)Nc2cccc(Cl)c2)n1`, the Potency was “inactive”. For `O=C(CC1N=C2c3ccccc3N=C(SCc3cccc(Cl)c3)N2C1=O)NCc1ccc2c(c1)OCO2` (centres undefined), the Potency was 20.6 µM (active). In the case of `Cc1ccc(S(=O)(=O)N(CC(=O)N2CCc3ccccc3C2)c2cccc(Cl)c2)cc1`, the Potency is reported as 20.6 µM (active). For `COc1ccc(C(=O)NNC(=S)NC(=O)c2ccccc2)cc1`, the Potency was 16.4 µM (active). For `S=c1[nH]nc(/C=C/c2ccccc2)o1`, the Potency was “inactive”. In the case of `Cc1cc(C)c(NC(=O)CSc2nc3ccncc3[nH]2)c(C)c1`, the Potency is reported as “inactive”. In the case of `COc1cccc(S(=O)(=O)NCc2ccc(C(=O)NCc3ccccn3)cc2)c1`, the Potency is reported as 0.92 µM (active). For `Cn1nnnc1SCc1cc(=O)[nH]c2ccccc12`, the Potency was “inactive”. With `C=CCOc1ccc(C(=O)Nc2ccccc2C(=O)N2CCCC2)cc1` the Potency was “inactive”. In the case of `CCn1c(SCC(=O)Nc2ccc3c(c2)OCCO3)nnc1-c1ccncc1`, the Potency is reported as “inactive”. For `Cc1ccc(OC(=O)c2cncc(Br)c2)c(C)c1`, the Potency was “inactive”. For `CCc1ccccc1N1C(=O)CN(S(=O)(=O)CC)CC1(C)C(=O)NC1CCCCC1` (centres undefined), the Potency was “inactive”. For `CC(=O)N1CCCc2cc(S(=O)(=O)N3CCCC(C(=O)N4CCN(c5cccc(Cl)c5)CC4)C3)ccc21` (centres undefined), the Potency was 2.59 µM (active) and 8.2 µM (active). For `Cc1ccccc1OCc1nc2c3cnn(-c4ccccc4F)c3ncn2n1`, the Potency was “inactive”. For `CCOC(=O)Nc1ccc2c(c1)N(C(=O)CCN1CCN(CCO)CC1)c1ccccc1CC2`, the Potency was “inactive”. In the case of `CCc1cccc(NC(=S)N(CCN(C)C)C2CCN(C(C)C)CC2)c1`, the Potency is reported as “inactive”. In the case of `N#Cc1cccc(CN2CCC(=O)N(CCO)CC2)c1`, the Potency is reported as “inactive”. For `Cc1c(C)n2c(SCC(=O)N3CCCC3)nnc2[nH]c1=O`, the Potency was “inactive”. With `CCN1CCN(C(=O)C2CCN(S(=O)(=O)c3cc(Cl)ccc3Cl)CC2)CC1` the Potency was “inactive”. In the case of `COc1ccc(N2CCN(C(=O)Cn3cnc4sc(C)c(S(=O)(=O)N5CCOCC5)c4c3=O)CC2)cc1`, the Potency is reported as 18.4 µM (active). In the case of `CC1(C)O[C@@H]2[C@H](O1)[C@@H](COS(=O)(=O)O)O[C@H]2n1ccc(=O)[nH]c1=O`, the Potency is reported as “inactive”. With `Cc1csc(=O)n1CCC(=O)OCC(=O)Nc1ccc(N2CCOCC2)cc1` the Potency was “inactive”. With `COc1ccc(CN2C(=O)C(CC(=O)NCCN3CCOCC3)CC(C(=O)N(C(C)C)C(C)C)=C2C)cc1` (centres undefined) the Potency was “inactive”. For `CN(Cc1ccccc1)C(=O)c1cn(C)c2ccc(S(=O)(=O)N(C)C3CCCCC3)cc2c1=O`, the Potency was “inactive”. With `CC(C)[C@H](NC(=O)N1CCn2c1nc1ccccc12)C(=O)NC1CC1` the Potency was “inactive”. For `COC(=O)C1=CN(Cc2ccc(OC)cc2)C=C(C(=O)OC)C1c1ccc(O)c(OC)c1`, the Potency was “inactive”. With `COc1ccc2nc(N3C(=O)C(O)=C(C(=O)c4ccco4)C3c3ccco3)sc2c1` (centres undefined) the Potency was “inactive”. With `O=C(CN1C(=O)NC2(CCOc3ccccc32)C1=O)NCc1ccc(F)cc1` (centres undefined) the Potency was “inactive”. With `CC(=O)OCCOCn1cnn2c(=O)c(Br)c(C)nc12` the Potency was “inactive”. In the case of `O=C(NC(Cc1ccccc1)C(=O)N1CCCC(C(F)(F)F)C1)c1ccccc1` (centres undefined), the Potency is reported as “inactive”. In the case of `O=C(CS(=O)(=O)c1ccc(C(F)(F)F)cn1)NNC(=O)c1ccccc1`, the Potency is reported as “inactive”. For `O=C(O)c1cc2c(cc1NC(=O)c1c(F)cccc1Cl)OCCCO2`, the Potency was “inactive”. In the case of `CC1(C)Cc2nc3sc4c(SCC(=O)NC(c5ccccc5)c5ccccc5)ncnc4c3cc2CO1`, the Potency is reported as 8.2 µM (active). With `Cc1ccc(C)n1-c1ccncc1` the Potency was “inactive”. With `COc1ccccc1OCC(=O)Nc1ccccc1C(=O)NC1CC1` the Potency was “inactive”. For `O=C(Nc1cccc([N+](=O)[O-])c1)Nn1cnnc1`, the Potency was “inactive”. With `NC1=NN(c2cccc(C(=O)O)c2)C(=O)C1` the Potency was “inactive”. In the case of `O=C(CC1Oc2ccccc2NC1=O)NCCCN1CCN(Cc2ccccc2)CC1` (centres undefined), the Potency is reported as “inactive”. With `O=C(O)CC12CC3CC(C1)CC(n1ncc(NCc4ccc(F)cc4)c(Cl)c1=O)(C3)C2` the Potency was “inactive”. In the case of `Cc1c(Cl)cnc(NC(=O)COC(=O)C2CCCC2)c1Cl`, the Potency is reported as “inactive”. For `CCOc1ccc(NC(=O)CN(C)C(=O)c2cccc(S(=O)(=O)N3CCCC3)c2)cc1OCC`, the Potency was “inactive”. In the case of `CN(C)C(=O)c1ccc(NC(=O)c2ccccc2-c2ccccc2)cc1`, the Potency is reported as “inactive”. For `COc1ccc(C(=O)Nc2ccc(S(=O)(=O)Nc3onc(C)c3C)cc2)cc1OC`, the Potency was “inactive”. For `CCc1cc2c(NC3CCCC3)ncnc2s1`, the Potency was 4.61 µM (active). In the case of `Cc1ccsc1C(=O)OCC(=O)Nc1cccc(F)c1`, the Potency is reported as “inactive”. For `CCCCSc1nnc(-c2ccc(NC(=O)CC)cc2)n1C`, the Potency was “inactive”. For `CCCC12CN3CC(C)(CN(C1)C3c1ccccc1Cl)C2=O` (centres undefined), the Potency was “inactive”. For `C=CCNC(=O)COc1coc(CN2CCN(Cc3ccccc3)CC2)cc1=O`, the Potency was “inactive”. For `CCN(c1ccccc1)S(=O)(=O)c1cccc(C(=O)O)c1`, the Potency was “inactive”. In the case of `CCCn1c(SCC(=O)c2ccc3c(c2)OCCO3)nnc1C(C)C`, the Potency is reported as 20.6 µM (active). With `O=C(Nc1cc(S(=O)(=O)Nc2ccc(Cl)cc2)ccc1O)c1ccc(F)cc1F` the Potency was 13 µM (active). For `CCCCCN(C(=O)CCC(=O)OCC(=O)NC1CCC(C)CC1)c1c(N)n(CCCC)c(=O)[nH]c1=O` (centres undefined), the Potency was “inactive”. In the case of `COc1ccccc1CNC(=O)CN1CCC(n2cnc3cc(F)ccc32)CC1`, the Potency is reported as “inactive”. With `CC1=NN(C(N)=S)C(=O)C1N=Nc1cc(Cl)ccc1Cl` (centres undefined) the Potency was 3.66 µM (active). For `CC(C)CC(=O)N1CCN(Cc2cccc(Cl)c2)CC1`, the Potency was “inactive”. In the case of `CCOc1ccc(C(=O)c2cn(Cc3ccccc3OC)c3ccc(F)cc3c2=O)cc1`, the Potency is reported as 20.6 µM (active). For `Cc1oc(C)c(C(=O)NCCCC(=O)O)c1C(=O)NCCCC(=O)O`, the Potency was “inactive”. With `O=C(NCCOCc1ccc(Cl)cc1)c1ncn[nH]1` the Potency was “inactive”. In the case of `COC(=O)c1sc(SC)c(S(=O)(=O)C(C)C)c1N/N=C(\C#N)S(=O)(=O)c1ccccn1`, the Potency is reported as “inactive”. With `Cc1ccc(C(=O)OC(C)CN2CCOCC2)cc1` (centres undefined) the Potency was “inactive”. In the case of `NC(=O)N1CCCC1C(=O)Nc1ccc(Cl)c(Cl)c1` (centres undefined), the Potency is reported as “inactive”. With `CC(=O)Nc1ccc(S(=O)(=O)N(CCc2ccccc2)CC(=O)N/N=C/c2ccc(C(=O)O)cc2)cc1` the Potency was “inactive”. In the case of `O=C(COC(=O)c1cc2c(s1)CCCC2)NCc1ccccc1Cl`, the Potency is reported as “inactive”. For `COc1ccc(C/C(C)=N/NC(=O)c2ccncc2)cc1`, the Potency was “inactive”. With `Cn1c(=O)c2c(nc(NCCc3ccccc3)n2Cc2ccccc2Br)n(C)c1=O` the Potency was “inactive”. With `COc1cc(C(=O)OCC(=O)NC23CC4CC(CC(C4)C2)C3)cc(OC)c1OC` the Potency was 18.4 µM (active). In the case of `Cc1cccc(C)c1OCCN1CCOCC1`, the Potency is reported as “inactive”. With `O=C(NCc1ccccn1)C1CCN(S(=O)(=O)c2ccc(Br)cc2)CC1` the Potency was “inactive”. For `Cc1cc2ncn(CCCCOc3ccccc3)c2cc1C`, the Potency was 14.6 µM (active). With `Cc1ccccc1CNC(=O)Cn1c(C)c2cnn(-c3ccccc3)c(=O)c2c1C` the Potency was “inactive”. With `COc1ccccc1NC(=O)CSc1nnc(CNC(=O)c2ccccc2F)o1` the Potency was “inactive”. In the case of `CCOC(=O)c1ccc(Nc2cc(C)nc3nc(C)nn23)cc1`, the Potency is reported as “inactive”. In the case of `CCOC(=O)c1cc2cc(OC)ccc2n1C1CCN(C)CC1`, the Potency is reported as 18.4 µM (active). With `Cc1ccc2nc(-c3ccncc3)cc(C(=O)Nc3ccc4c(c3)OCCO4)c2c1` the Potency was 10.3 µM (active). In the case of `O=C(c1cccc(C(=O)N2CCN(c3ccc(F)cc3)CC2)c1)N1CCN(c2ccc(F)cc2)CC1`, the Potency is reported as 13 µM (active). For `Cc1nnc(SCc2cc(=O)[nH]c(N3CCN(Cc4ccccc4)CC3)n2)s1`, the Potency was “inactive”. With `O=C(CN1C(=O)S/C(=C\c2ccccc2F)C1=O)NCCCn1ccnc1` the Potency was “inactive”. In the case of `CCN1C(=O)N[C@@H](c2ccccc2)[C@H](C(C)=O)[C@H]1C`, the Potency is reported as “inactive”. In the case of `Cc1c(N=Nc2ccc(N(C)C)cc2)c(=O)n(-c2ccccc2)n1C`, the Potency is reported as “inactive”. With `COc1ccc(C2CC(=O)c3c(O)cc(OC4OC(COC5OC(C)C(O)C(O)C5O)C(O)C(O)C4O)cc3O2)cc1O` (centres undefined) the Potency was “inactive”. With `O=C(Nc1nnc([C@H]2C[C@H](O)[C@@H](CO)O2)s1)c1cccc(Cl)c1` the Potency was “inactive”. With `O=C(CN1CCN(c2ccccn2)CC1)NC1CCCCC1` the Potency was “inactive”. For `COC(=O)c1c(C)[nH]c(C(=O)NCCc2ccc(S(N)(=O)=O)cc2)c1C`, the Potency was “inactive”. In the case of `C[N+](C)(C)CCNC(=O)c1c(O)c2c([nH]c1=O)CCCC2`, the Potency is reported as “inactive”. With `O=C(CSc1nn(-c2ccc(F)cc2)c(=S)s1)NC1CCS(=O)(=O)C1` (centres undefined) the Potency was “inactive”. For `COc1cc2c(cc1OC)[C@@H](Cc1cc(OC)c(OC)c(OC)c1)[N+](C)(CCCOC(=O)CC/C=C/CCC(=O)OCCC[N+]1(C)CCc3cc(OC)c(OC)cc3[C@H]1Cc1cc(OC)c(OC)c(OC)c1)CC2` (some centres undefined), the Potency was “inactive”. In the case of `COc1ccc(CCNC(=O)c2ccc3c(c2)nc(C)n3-c2ccc(Br)cc2)cc1OC`, the Potency is reported as 20.6 µM (active). For `COc1ccccc1OCCOc1ccc(/C=N/n2cnnc2)cc1`, the Potency was “inactive”. For `CN(C)c1ccc(/C=N/NC(=O)C(O)c2ccc(Br)cc2)cc1` (centres undefined), the Potency was “inactive”. In the case of `C/C(=N\Nc1ccc([N+](=O)[O-])cc1)c1ccc(-n2nncc2C(C)(C)C)cc1`, the Potency is reported as “inactive”. For `CCOc1cc(C)ccc1OCc1nnc(SCC(=O)Nc2cccc(C(=O)O)c2)n1-c1ccccc1`, the Potency was “inactive”. For `Cc1ccc(-n2nnnc2CNC(=O)c2ccccc2C)cc1C`, the Potency was “inactive”. In the case of `COc1ccccc1CN1CCC(CNC(=O)c2cnn(-c3ccccc3Cl)c2C2CCN(C(=O)OC(C)(C)C)CC2)CC1`, the Potency is reported as 8.2 µM (active). With `CCOc1ccccc1C1CC(c2ccc(Cl)cc2)Nc2nc(N)nn21` (centres undefined) the Potency was 16.4 µM (active). In the case of `C=CC(=O)c1ccc2ccccc2c1`, the Potency is reported as 2.31 µM (active). With `Cc1cc(C)n(CC(=O)Nc2ccc([N+](=O)[O-])cc2)n1` the Potency was “inactive”. For `C=CCN(N=Nc1cccc([N+](=O)[O-])c1)c1cccc([N+](=O)[O-])c1`, the Potency was “inactive”. For `COc1ccccc1/C=C/C1=NC(=C\N(C)C)/C(=O)O1`, the Potency was 20.6 µM (active). For `S=c1c2[nH]cnc2ncn1CCSc1ncnc2nc[nH]c12`, the Potency was “inactive”. With `CCNC(=O)N(CC)C[C@H]1N[C@@](CC)(C(=O)OC)[C@H]2C(=O)N(Cc3ccccc3)C(=O)[C@@H]12` the Potency was “inactive”. With `CCOC(=O)c1ccc(-n2c(CCC(=O)O)ccc2-c2ccccc2)cc1` the Potency was “inactive”. For `O=C(O)c1ccc(N=NN2CCOCC2)cc1`, the Potency was “inactive”.
Potency is the fitted concentration of half-maximal effect.
